Results reported in PubChem BioAssay (EPA / NIEHS).
Results filed as inconclusive are left out. Activity calls are given as the source filed them. The calls were made as follows, unless noted: active = hit-call score of the fitted dose curve at least 0.9, where 1 is the maximum; inconclusive = response in the unintended direction; inactive = score below 0.9.

Legend:
[1] = TOX21_p53_BLA_p2_viability: Viability Assessment in the Tox21 HCT-116 p53 Agonism Beta-lactamase Assay, Phase 2 (AID 2283591);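 also: compound exposure lasted 16 h at 37 °C; actives lower the ATP signal meaning cytotoxicity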
Summary of the method: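 HCT116 p53-bla cells, 4000/well, dosed after 5 h plating (217-fold dilution of DMSO stocks) and incubated 16 h at 37C. Viability taken as cellular ATP by CellTiter-Glo luminescence after 30 min RT; signal loss marks cytotoxicity.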

[2] = molecular target: Cellular tumor antigen p53 (Homo sapiens) (UniProt P04637); test: TOX21_p53_BLA_p2_ratio: Tox21 HCT-116 p53 Agonism Beta-lactamase Assay, Ratio, Phase 2 (AID 2283592)
Cellular tumor antigen p53 (Homo sapiens), sequence (P04637 whole entry, looked up): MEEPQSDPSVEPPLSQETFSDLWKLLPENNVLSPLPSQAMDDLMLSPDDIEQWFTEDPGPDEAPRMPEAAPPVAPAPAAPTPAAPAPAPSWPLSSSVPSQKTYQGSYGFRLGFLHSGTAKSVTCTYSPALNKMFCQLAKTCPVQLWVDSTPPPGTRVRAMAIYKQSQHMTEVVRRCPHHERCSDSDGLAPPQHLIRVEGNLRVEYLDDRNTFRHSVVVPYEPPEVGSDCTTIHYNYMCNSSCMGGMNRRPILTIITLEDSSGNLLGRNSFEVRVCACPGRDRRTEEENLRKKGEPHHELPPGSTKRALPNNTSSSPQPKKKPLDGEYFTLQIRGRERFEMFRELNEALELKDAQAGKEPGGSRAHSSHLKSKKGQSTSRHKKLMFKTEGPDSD
Summary of the method: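 In this cell-based reporter format, HCT116 cells were dosed with chemicals delivered from DMSO by 217-fold dilution and incubated 16 h at 37C. Emission at 460 and 530 nm after 2 h CCF4-AM loading provided the ratio, fitted upward versus DMSO.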

[3] = TOX21_p53_BLA_p3_viability: Viability Assessment in the Tox21 HCT-116 p53 Agonism Beta-lactamase Assay, Phase 3 (AID 2283593);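 also: cells exposed to compound for 16 h before reading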
Summary of the method: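 HCT116 cells, 4000/well, dosed 5 h after plating by pin transfer (217-fold dilution from DMSO stock) and incubated 16 h at 37C, 5% CO2. Viability read as ATP luminescence with CellTiter-Glo after 30 min at room temperature.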

[4] = molecular target: Cellular tumor antigen p53 (Homo sapiens) (UniProt P04637); test: TOX21_p53_BLA_p5_ratio: Tox21 HCT-116 p53 Agonism Beta-lactamase Assay, Ratio, Phase 5 (AID 2283599)
Summary of the method: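 HCT-116 p53-bla cells (4000/well) plated 5 h, dosed with compound (217-fold DMSO dilution) for 16 h at 37 C; CCF4-AM substrate 2 h at room temperature. Activity is the 460/530 nm emission ratio (405 nm excitation), fitted in gain-of-signal direction versus DMSO.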

[5] = TOX21_p53_BLA_p5_viability: Viability Assessment in the Tox21 HCT-116 p53 Agonism Beta-lactamase Assay, Phase 5 (AID 2283600)
Summary of the method: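 Compounds, pinned from DMSO at 217-fold dilution, were left on the cells for 16 h. The viability endpoint was ATP content measured by CellTiter-Glo luminescence, where falling signal reflects cytotoxicity.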

[6] = molecular target: Cellular tumor antigen p53 (Homo sapiens) (UniProt P04637); test: TOX21_p53_BLA_p4_ratio: Tox21 HCT-116 p53 Agonism Beta-lactamase Assay, Ratio, Phase 4 (AID 2283601)
Summary of the method: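 HCT-116 p53 beta-lactamase reporter cells (4000/well) preincubated 5 h, then compound (217-fold dilution of DMSO stock) for 16 h at 37C. CCF4-AM substrate added 2 h at room temperature; 460/530 nm emission ratio fitted upward versus DMSO.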

[7] = UKN5_HCS_SBAD2_cell_viability: Viability Assessment in the University of Konstanz (UKN) Leist Lab Neurite Outgrowth Assay in human iPSC-derived immature Dorsal Root Ganglia Neurons (UKN5) (AID 2284056; active = hit-call score of the fitted dose curve at least 0.9, where 1 is the maximum; inactive = score below 0.9)
Summary of the method: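 iPSC-derived immature peripheral neurons (SBAD2) seeded on Matrigel with CHIR99021, SU5402 and DAPT, dosed 1 h later for 24 h. Viability from Hoechst H-33342 and calcein-AM live staining, high-content imaging; bidirectional fit versus DMSO.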

[8] = UKN5_HCS_SBAD2_neurite_outgrowth: University of Konstanz (UKN) Leist Lab Neurite Outgrowth Assay in human iPSC-derived immature Dorsal Root Ganglia Neurons (UKN5) (AID 2284070; active = hit-call score of the fitted dose curve at least 0.9, where 1 is the maximum; inactive = score below 0.9); conditions: actives raise or lower the signal
Summary of the method: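 SBAD2 neurons, 24 h compound treatment, calcein-AM neurite area via HCS imaging; DMSO baseline, gain or loss of signal.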

[9] = UKN2_HCS_IMR90_neural_migration: University of Konstanz (UKN) Leist Lab Neural Crest Cell Migration Assay in human induced IMR90 Pluripotent Stem Cells (UKN2) (AID 2284204; active = hit-call score of the fitted dose curve at least 0.9, where 1 is the maximum; inactive = score below 0.9); conditions: actives raise or lower the signal
Summary of the method: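 iPSC-derived IMR90 neural crest cells seeded around stoppers on PLO/laminin/fibronectin; migration started in N2-S medium with EGF/FGF, compounds added after 24 h for 24 h. Migration into cell-free area imaged after calcein-AM/Hoechst staining; bidirectional fit versus DMSO.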

[10] = UKN4_HCS_LUHMES_neurite_outgrowth: University of Konstanz (UKN) Leist Lab Neurite Outgrowth Assay in human LUHMES cells (UKN4) (AID 2284206; active = hit-call score of the fitted dose curve at least 0.9, where 1 is the maximum; inactive = score below 0.9); conditions: actives raise or lower the signal
Summary of the method: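 2-day-differentiated LUHMES, 24 h cpd exposure, live calcein-AM + H-33342 stain, HCS fluorescence imaging of neurite area; DMSO = baseline, bidirectional fit.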

[11] = IUF_NPC1b_proliferation_BrdU_72hr: Leibniz Research Institute for Environmental Medicine (IUF) 72-hour Neural Progenitor Cell Bromodeoxyuridine (BrdU) Proliferation Assay (NPC1b) (AID 2284207; active = hit-call score of the fitted dose curve at least 0.9, where 1 is the maximum; inactive = score below 0.9)
Summary of the method: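 BrdU luminescence ELISA quantified DNA synthesis over the last 16 h of a 72 h exposure, fitted against DMSO. Primary hNPC spheres from gestational week 16-19 cortex grown with EGF/FGF at 37C, pH 7.2-7.6.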

[12] = IUF_NPC1a_proliferation_area_72hr: Leibniz Research Institute for Environmental Medicine (IUF) 72-hour Neural Progenitor Cell Proliferation Area Assay (NPC1a) (AID 2284208; active = hit-call score of the fitted dose curve at least 0.9, where 1 is the maximum; inactive = score below 0.9)
Summary of the method: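 hNPC spheres (human fetal cortex, GW 16-19), one per poly-Hema U-bottom well; EGF+FGF medium; dosed day 0, no re-dosing; 72 h, 37C, 5% CO2; phase-contrast sphere area; DMSO = baseline; minus-GF = positive ctrl.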

[13] = IUF_NPC1_viability_72hr: Viability Assessment at 72 hours in the Leibniz Research Institute for Environmental Medicine (IUF) Neural Progenitor Cell Proliferation Assay (NPC1) (AID 2284209; active = hit-call score of the fitted dose curve at least 0.9, where 1 is the maximum; inactive = score below 0.9)
Summary of the method: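 Each well receives one 0.3 mm progenitor sphere from fetal brain cortex; test chemical is added at plating and left three days. Viability comes from alamar blue fluorescence, multiplexed with LDH and BrdU readouts in the same well.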

[14] = UKN4_HCS_LUHMES_cell_viability: Viability Assessment in the University of Konstanz (UKN) Leist Lab Neurite Outgrowth Assay in human LUHMES cells (UKN4) (AID 2284232; active = hit-call score of the fitted dose curve at least 0.9, where 1 is the maximum; inactive = score below 0.9)
Summary of the method: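 Human dopaminergic-model LUHMES neurons were exposed to chemicals for 24 h after a 2-day differentiation. Viability was scored by imaging Hoechst H-33342 staining, with activity fitted in both directions relative to DMSO controls.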

[15] = UKN2_HCS_IMR90_cell_viability: Viability Assessment in the University of Konstanz (UKN) Leist Lab Neural Crest Cell Migration Assay in human induced IMR90 Pluripotent Stem Cells (UKN2) (AID 2284233; active = hit-call score of the fitted dose curve at least 0.9, where 1 is the maximum; inactive = score below 0.9;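 also: viability of neural crest cells differentiated from IMR90 iPSC measured by calcein-AM fluorescence imaging; cells exposed to compound for 24 h after a 24 h migration phase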)
Summary of the method: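 Neural crest cells derived from IMR90 iPSC migrate into a stopper-free zone for 24 h in EGF/FGF medium, then are exposed to compound for 24 h. Viability assessed by calcein-AM and Hoechst staining with high-content imaging, fitted bidirectionally versus DMSO.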

[16] = IUF_NPC2a_radial_glia_migration_120hr: Leibniz Research Institute for Environmental Medicine (IUF) 120-hour Neural Progenitor Cell Migration Assay for Radial Glia Migration (NPC2a) (AID 2284298; active = hit-call score of the fitted dose curve at least 0.9, where 1 is the maximum; inactive = score below 0.9)
Summary of the method: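 Hoechst-stained nuclei imaged at 120 h; algorithm maps sphere core by densest nuclei, sets migration edge at density threshold, gives radial glia migration distance (um) per well vs DMSO. hNPC spheres (0.3 mm), PDL/laminin, DMEM/F12 3:1 + 1% N2.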

[17] = IUF_NPC2a_radial_glia_migration_72hr: Leibniz Research Institute for Environmental Medicine (IUF) 72-hour Neural Progenitor Cell Migration Assay for Radial Glia Migration (NPC2a) (AID 2284299; active = hit-call score of the fitted dose curve at least 0.9, where 1 is the maximum; inactive = score below 0.9)
Summary of the method: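 Migration out of plated human neural progenitor spheres is scored at 72 h as the distance in um from the sphere core edge to the edge of the migration area. Values are the mean of four manual measurements per well, normalised to DMSO.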

[18] = IUF_NPC3_neuronal_differentiation_120hr: Leibniz Research Institute for Environmental Medicine (IUF) 120-hour Neuronal Differentiation Assay (NPC3) (AID 2284301; active = hit-call score of the fitted dose curve at least 0.9, where 1 is the maximum; inactive = score below 0.9)
Summary of the method: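 Human fetal (GW 16-19) neural progenitor spheres (0.3 mm) plated on poly-D-lysine/laminin in N2 differentiation medium, exposed 120 h at 37C with half-medium renewal day 3; 7 concentrations. TUBB3+ cells as % of Hoechst nuclei, CNN-identified; DMSO baseline.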

[19] = IUF_NPC4_neurite_length_120hr: Leibniz Research Institute for Environmental Medicine (IUF) 120-hour Neuronal Morphology Assay for Neurite Length (NPC4) (AID 2284302; active = hit-call score of the fitted dose curve at least 0.9, where 1 is the maximum; inactive = score below 0.9)
Summary of the method: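 Human fetal neural progenitor spheres (0.3 mm) plated on poly-D-lysine/laminin in N2 differentiation medium, exposed from day 0 for 120 h with half-medium refresh at day 3, 37C. Mean neurite length (um) of TUBB3-positive neurons from skeletonized immunostaining images; DMSO ≤0.1%.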

[20] = IUF_NPC4_neurite_area_120hr: Leibniz Research Institute for Environmental Medicine (IUF) 120-hour Neuronal Morphology Assay for Neurite Area (NPC4) (AID 2284305)
Summary of the method: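 Human fetal neural progenitor spheres (0.3 mm) plated on poly-D-lysine/laminin in N2 differentiation medium, exposed 120 h (7 concentrations, DMSO ≤0.1%, half-medium refresh day 3). Fixed, TUBB3 immunostained; mean neurite area per neuron by Omnisphero skeletonization.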

[21] = IUF_NPC2-5_cytotoxicity_120hr: Cytotoxicity Assessment at 120 hours in the Leibniz Research Institute for Environmental Medicine (IUF) Neural Progenitor Cell Migration and Differentiation Assay (NPC2-5) (AID 2284307);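 also: LDH released into supernatant as membrane damage marker via resorufin fluorescence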
Summary of the method: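 hNPC spheres on PDL/laminin, N2 medium, 37C; 7 concs + solvent control, DMSO ≤0.1%; 5-day exposure, half medium changed day 3. LDH in supernatant at 120 h, resazurin→resorufin fluorescence, gain-of-signal.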

[22] = IUF_NPC2-5_cell_number_120hr: Cell Number Assessment at 120 hours in the Leibniz Research Institute for Environmental Medicine (IUF) Neural Progenitor Cell Migration and Differentiation Assay (NPC2-5) (AID 2284308; active = hit-call score of the fitted dose curve at least 0.9, where 1 is the maximum; inactive = score below 0.9;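 also: count of Hoechst-stained nuclei in migration zone around plated human neural progenitor spheres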)
Summary of the method: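 Hoechst-stained nuclei within the migration area were counted by automated high content imaging after 120 h. Single hNPC spheres differentiated on poly-D-lysine/laminin in DMEM/F12 (3:1) with 1% N2, compound present throughout, DMSO ≤0.1%.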

[23] = IUF_NPC2-5_viability_120hr: Viability Assessment at 120 hours in the Leibniz Research Institute for Environmental Medicine (IUF) Neural Progenitor Cell Migration and Differentiation Assay (NPC2-5) (AID 2284312; active = hit-call score of the fitted dose curve at least 0.9, where 1 is the maximum; inactive = score below 0.9)
Summary of the method: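 Human fetal neural progenitor spheres (0.3 mm) plated on poly-D-lysine/laminin in N2 differentiation medium, exposed 120 h with half-medium refresh at day 3. Viability by alamar blue resazurin fluorescence; 7 concentrations, DMSO max 0.1%.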

[24] = IUF_NPC1_cytotoxicity_72hr: Cytotoxicity Assessment at 72 hours in the Leibniz Research Institute for Environmental Medicine (IUF) Neural Progenitor Cell Proliferation Assay (NPC1) (AID 2284332);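 also: rising LDH signal means more cytotoxicity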
Summary of the method: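 hNPC spheres (fetal brain, gestational week 16-19) grown under proliferative EGF/FGF conditions, pH 7.2-7.6, were treated continuously for 72 h. Cytotoxicity came from LDH-coupled resazurin fluorescence in each well's supernatant.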

[25] = molecular target: THRA (gene 7067) (UniProt P10827); test: TOX21_TRA_COA_Antagonist_Followup_ratio: Tox21 Thyroid Hormone Receptor alpha Antagonism through Coactivator Recruitment Follow-Up Assay, Ratio (AID 2283953)
THRA (gene 7067), sequence (P10827 whole entry, looked up, the tested form may be a part): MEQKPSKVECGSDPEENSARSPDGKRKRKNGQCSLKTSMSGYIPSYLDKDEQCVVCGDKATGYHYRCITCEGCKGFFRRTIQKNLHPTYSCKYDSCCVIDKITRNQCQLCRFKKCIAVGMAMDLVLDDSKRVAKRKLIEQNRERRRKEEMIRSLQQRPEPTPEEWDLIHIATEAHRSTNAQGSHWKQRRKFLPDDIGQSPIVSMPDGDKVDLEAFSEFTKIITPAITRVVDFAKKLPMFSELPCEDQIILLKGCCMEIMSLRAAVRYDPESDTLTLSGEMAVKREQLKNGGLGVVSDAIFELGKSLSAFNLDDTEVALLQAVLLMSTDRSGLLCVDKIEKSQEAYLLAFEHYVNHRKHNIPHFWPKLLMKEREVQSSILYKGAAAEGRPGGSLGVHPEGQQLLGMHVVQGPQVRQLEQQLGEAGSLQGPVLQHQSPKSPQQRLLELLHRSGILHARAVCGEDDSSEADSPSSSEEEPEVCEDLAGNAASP
Summary of the method: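 This follow-up to the GH3 luciferase screen checks specificity in a cell-free format. It measures SRC-2 coactivator peptide binding to TRα LBD by TR-FRET and scores loss of ratio signal relative to DMSO.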

[26] = TOX21_TRB_BLA_Antagonist_Followup_viability: Viability Assessment in the Tox21 Thyroid Hormone Receptor beta Antagonism Beta-lactamase (BLA) Follow-Up Assay (AID 2283961)
Summary of the method: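 Viability read as CellTiter-Glo ATP luminescence (loss of signal = cytotoxicity) in the same plates as the TRβ-bla readout. TRβ-LBD/GAL4 UAS-bla HEK293T cells were exposed to compounds, 11 concentrations in triplicate, for 18 h at 37C/5% CO2.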

[27] = molecular target: THRB (gene 7068) (UniProt P10828); test: TOX21_TRB_COA_Antagonist_Followup_ratio: Tox21 Thyroid Hormone Receptor beta Antagonism through Coactivator Recruitment Follow-Up Assay, Ratio (AID 2283967)
THRB (gene 7068), sequence (P10828 whole entry, looked up, the tested form may be a part): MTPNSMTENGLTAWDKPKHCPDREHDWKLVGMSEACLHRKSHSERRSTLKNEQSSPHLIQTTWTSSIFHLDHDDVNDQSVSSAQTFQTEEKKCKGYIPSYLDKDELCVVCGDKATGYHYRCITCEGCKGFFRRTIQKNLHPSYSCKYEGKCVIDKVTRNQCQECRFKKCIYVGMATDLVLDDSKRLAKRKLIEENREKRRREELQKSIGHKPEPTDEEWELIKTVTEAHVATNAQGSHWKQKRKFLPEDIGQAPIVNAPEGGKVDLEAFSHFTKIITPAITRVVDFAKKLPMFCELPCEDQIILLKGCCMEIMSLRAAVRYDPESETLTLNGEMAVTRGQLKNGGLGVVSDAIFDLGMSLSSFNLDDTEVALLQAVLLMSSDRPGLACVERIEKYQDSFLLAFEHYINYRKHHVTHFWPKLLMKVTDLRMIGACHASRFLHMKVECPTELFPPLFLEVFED
Summary of the method: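 Cell-free TR-FRET: GST-TRb LBD (5.0 nM) with fluorescein-SRC-2 peptide (200 nM) and Tb anti-GST antibody (2 nM), 0.10% BSA. 520:495 nm emission ratio normalized to DMSO (0%) and T3 (100%).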

[28] = molecular target: Retinoic acid receptor RXR-alpha (Homo sapiens) (UniProt P19793); test: TOX21_TR_RXR_BLA_Antagonist_Followup_ratio: Tox21 Thyroid Hormone Receptor beta Retinoid X Receptor alpha (RXRa) Antagonism Beta-lactamase (BLA) Follow-Up Assay, Ratio (AID 2283972)
Retinoic acid receptor RXR-alpha (Homo sapiens), sequence (P19793 whole entry, looked up, the tested form may be a part): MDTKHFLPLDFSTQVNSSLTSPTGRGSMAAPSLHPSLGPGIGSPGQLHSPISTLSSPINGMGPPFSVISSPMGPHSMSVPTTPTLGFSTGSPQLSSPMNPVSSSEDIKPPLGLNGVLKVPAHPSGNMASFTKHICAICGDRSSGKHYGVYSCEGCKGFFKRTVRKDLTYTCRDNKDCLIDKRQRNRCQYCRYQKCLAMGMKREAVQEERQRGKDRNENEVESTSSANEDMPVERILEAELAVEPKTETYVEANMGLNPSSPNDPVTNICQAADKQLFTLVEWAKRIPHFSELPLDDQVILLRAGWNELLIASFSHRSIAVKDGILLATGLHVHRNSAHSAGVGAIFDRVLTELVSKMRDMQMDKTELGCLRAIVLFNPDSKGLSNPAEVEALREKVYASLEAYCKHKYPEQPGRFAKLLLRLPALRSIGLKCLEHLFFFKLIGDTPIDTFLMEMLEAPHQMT
Summary of the method: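 Beta-lactamase reporter readout as cleaved/uncleaved substrate ratio (460:530 nm) after 2 h substrate loading at room temperature. GAL4-RXRa bla HEK293T cells were exposed 16 h at 37C to 11-point compound series; loss of signal scored against DMSO baseline.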

[29] = TOX21_TR_RXR_BLA_Antagonist_Followup_viability: Viability Assessment in the Tox21 Thyroid Hormone Receptor beta Retinoid X Receptor alpha (RXRa) Antagonism Beta-lactamase (BLA) Follow-Up Assay (AID 2283979)
Summary of the method: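 RXRa-bla HEK293T cells (2,500/well, phenol red-free DMEM, 2% charcoal-stripped FBS) were attached 5 h, then exposed to compounds at 11 concentrations in triplicate for 16 h at 37C. Viability measured by CellTiter-Glo ATP luminescence, bidirectional fitting versus DMSO.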

Measured: AC50

CNC1(c2ccccc2Cl)CCCCC1=O (centres undefined)
active: [10] 34.1 µM | [18] 74.2 µM | [21] 1.48 µM
not listed: [25] | [26] | [27] | [28] | [29]
inactive: all other assays above

CCC(COC(=O)c1cc(OC)c(OC)c(OC)c1)(c1ccccc1)N(C)C (centres undefined)
inactive: [1] | [2] | [3] | [5] | [6] | [25] | [26] | [27] | [28] | [29]
